Compounds without any hit were thinned out: in the full panel of roughly 79,000, 15% have a hit. Calls of active or inactive are those of the source. Rule as the data show it: active = growth inhibition above about 70%; inactive = the rest.
What was measured:
[1] = NCI Yeast Anticancer Drug Screen. Data for the rad50 strain (AID 155);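 also: 0% = growth of vehicle-only cultures of the same strain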; settings: S. cerevisiae rad50 strain growth inhibition, active compounds read high
Method in brief: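 Cells are treated with compound, grown, and their growth is then scored against vehicle-only cultures of the same repair-deficient yeast strain.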

[2] = NCI Yeast Anticancer Drug Screen. Data for the mec2-1 strain (AID 157); settings: S. cerevisiae mec2-1 strain, active compounds read high
Method in brief: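 Strain: mec2-1 (DNA repair/cell cycle alteration). Compound exposure, then growth measured; inhibition expressed relative to vehicle.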

[3] = NCI Yeast Anticancer Drug Screen. Data for the sgs1 mgt1 strain (AID 161);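 also: 0% = growth of cultures given vehicle only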; settings: S. cerevisiae sgs1 mgt1 strain, active compounds read high
Method in brief: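 Read-out: growth inhibition vs vehicle controls. Cells: mutant yeast strain deficient in DNA damage repair.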

[4] = NCI Yeast Anticancer Drug Screen. Data for the cln2 rad14 strain (AID 165);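 also: 0% = growth equal to vehicle treated cultures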; settings: S. cerevisiae cln2 rad14 strain, active compounds read high
Method in brief: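 Compounds are applied to the cln2 rad14 yeast strain, and growth is then compared with that of vehicle-treated cultures to give inhibition.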

[5] = NCI Yeast Anticancer Drug Screen. Data for the bub3 strain (AID 167); settings: S. cerevisiae bub3 mutant strain, active compounds read high
Method in brief: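 Part of a panel of yeast mutants defective in DNA damage repair or cell cycle regulation. Each strain is grown with compound, and inhibition is calculated relative to solvent-treated cultures.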

[6] = NCI Yeast Anticancer Drug Screen. Data for the mlh1 rad18 strain (AID 175); settings: S. cerevisiae mlh1 rad18 strain growth inhibition, active compounds read high
Method in brief: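 Read-out is yeast growth inhibition, calculated against vehicle-only controls. The compound was applied to a strain engineered with DNA damage repair alterations.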

[7] = at 5.0 µM (retest, dose inferred, filed as 0.5)
[8] = at 50.0 µM (retest, dose inferred, filed as 5.0)

Measured: growth inhibition

O=C(CCCc1ccccc1)[O][Hg][c]1ccccc1
active: [1]; [7] 99% | [1]; [8] 99% | [1]; at 50.0 µM 99.7% | [2]; [7] 100% | [2]; [8] 99% | [2]; at 50.0 µM 99.7% | [3]; [7] 98% | [3]; [8] 99% | [3]; at 50.0 µM 99.6% | [4]; [7] 99% | [4]; [8] 99% | [4]; at 50.0 µM 99.2% | [5]; [7] 99% | [5]; [8] 99% | [5]; at 50.0 µM 99.2% | [6]; [7] 99% | [6]; [8] 99% | [6]; at 50.0 µM 99%

CC(=O)c1ccc(-[n+]2c(C)cc(-c3ccccc3)cc2C)cc1
inactive: [1]; [7] -11% | [1]; [8] -1% | [1]; at 50.0 µM -15.4% | [2]; [7] -1% | [2]; [8] -6% | [2]; at 50.0 µM -7.4% | [3]; [7] -19% | [3]; [8] -8% | [3]; at 50.0 µM -13.6% | [4]; [7] 3% | [4]; [8] -3% | [4]; at 50.0 µM 39.6% | [5]; [7] -4% | [5]; [8] -1% | [5]; at 50.0 µM 15.7% | [6]; [7] -5% | [6]; [8] -6% | [6]; at 50.0 µM 21.9%

CC[C@@]1(O)C[C@H](OC2CC(N(C)C)C(O)C(C)O2)c2c(cc3c(c2O)C(=O)c2c(O)ccc(O)c2C3=O)[C@H]1C(=O)OC (stereo not given in full)
active: [1]; [7] 96% | [1]; [8] 98% | [1]; at 50.0 µM 91.1% | [2]; [7] 77% | [2]; [8] 98% | [2]; at 50.0 µM 92.1% | [3]; [7] 88% | [3]; [8] 99% | [3]; at 50.0 µM 92.5% | [4]; [7] 82% | [4]; [8] 99% | [4]; at 50.0 µM 88.7% | [5]; [7] 88% | [5]; [8] 99% | [5]; at 50.0 µM 91.2% | [6]; [7] 94% | [6]; [8] 98% | [6]; at 50.0 µM 93.2%

Nc1ccc([As]=[As]c2ccc(N)cc2)cc1 (stereo not given)
inactive: [1]; [7] -14% | [2]; [7] 2% | [3]; [7] -16% | [3]; [8] 68% | [3]; at 50.0 µM 50.2% | [4]; [7] 2% | [4]; [8] 67% | [5]; [7] 3% | [6]; [7] -1%
active: [1]; [8] 71% | [1]; at 50.0 µM 73.7% | [2]; [8] 91% | [2]; at 50.0 µM 96.6% | [4]; at 50.0 µM 91.2% | [5]; [8] 91% | [5]; at 50.0 µM 97.2% | [6]; [8] 86% | [6]; at 50.0 µM 90.8%

CNP(=O)(Oc1cc(Cl)c(Cl)cc1Cl)N1CCN(c2ccccc2)CC1 (stereo not given)
inactive: [1]; [7] 12% | [2]; [7] 36% | [2]; [8] 48% | [3]; [7] 8% | [4]; [7] 25% | [4]; [8] 53% | [5]; [7] 11% | [6]; [7] -5%
active: [1]; [8] 81% | [1]; at 50.0 µM 98.8% | [2]; at 50.0 µM 98% | [3]; [8] 72% | [3]; at 50.0 µM 98% | [4]; at 50.0 µM 97.8% | [5]; [8] 86% | [5]; at 50.0 µM 97.5% | [6]; [8] 91% | [6]; at 50.0 µM 97.4%

ClCCN1CCOCC1
active: [1]; [7] 95% | [1]; [8] 97% | [1]; at 50.0 µM 98% | [2]; [7] 94% | [2]; [8] 99% | [2]; at 50.0 µM 98.8% | [3]; [7] 89% | [3]; [8] 98% | [3]; at 50.0 µM 98.3% | [4]; [7] 71% | [4]; [8] 98% | [4]; at 50.0 µM 95.8% | [5]; [8] 98% | [5]; at 50.0 µM 98.1% | [6]; [7] 91% | [6]; [8] 98% | [6]; at 50.0 µM 98.8%
inactive: [5]; [7] 34%

CC(=O)[O][Sn]([CH3])([CH3])[c]1ccccc1
active: [1]; [8] 78% | [1]; at 50.0 µM 81.2% | [2]; at 50.0 µM 82.8% | [3]; [8] 92% | [3]; at 50.0 µM 92.5% | [4]; [8] 77% | [4]; at 50.0 µM 74.9% | [5]; [8] 83% | [5]; at 50.0 µM 84.2% | [6]; [8] 94% | [6]; at 50.0 µM 96.3%
inactive: [1]; [7] 2% | [2]; [7] 3% | [2]; [8] 50% | [3]; [7] 1% | [4]; [7] -13% | [5]; [7] -6% | [6]; [7] 3%

CCOc1ccc(CCNC)c2c1ccc1ccc(OC)c(O)c12
active: [1]; [8] 97% | [1]; at 50.0 µM 97.3% | [2]; [8] 98% | [2]; at 50.0 µM 99% | [3]; [8] 98% | [3]; at 50.0 µM 98.1% | [4]; [8] 98% | [4]; at 50.0 µM 92.2% | [5]; [8] 98% | [5]; at 50.0 µM 97.8% | [6]; [8] 96% | [6]; at 50.0 µM 98%
inactive: [1]; [7] -1% | [2]; [7] -5% | [3]; [7] -3% | [4]; [7] 5% | [5]; [7] -4% | [6]; [7] 6%

Cc1c2ccncc2c(CN(CCCl)CCCl)c2c3ccccc3n(C)c12
inactive: [1]; [7] 10% | [2]; [7] 17% | [3]; [7] -25% | [4]; [7] 6% | [5]; [7] -10% | [6]; [7] 24%
active: [1]; [8] 98% | [1]; at 50.0 µM 90.3% | [2]; [8] 99% | [2]; at 50.0 µM 88.5% | [3]; [8] 86% | [3]; at 50.0 µM 85.2% | [4]; [8] 96% | [4]; at 50.0 µM 88.2% | [5]; [8] 80% | [5]; at 50.0 µM 82.1% | [6]; [8] 99% | [6]; at 50.0 µM 91.8%

CCc1c[c]([Hg][Cl])c(CC)c(CC)c1CC
active: [1]; [8] 99% | [1]; at 50.0 µM 99.4% | [2]; [8] 99% | [2]; at 50.0 µM 99.7% | [3]; [8] 100% | [3]; at 50.0 µM 99.7% | [4]; [8] 90% | [5]; [8] 99% | [6]; [8] 99% | [6]; at 50.0 µM 98.6%
inactive: [1]; [7] 5% | [2]; [7] 68% | [3]; [7] 40% | [4]; [7] 2% | [4]; at 50.0 µM 23.7% | [5]; [7] 7% | [5]; at 50.0 µM 16.1% | [6]; [7] 35%

— PubChem BioAssay (NCI)
